In the supplement of paper PMC6897291:
Counter-ions that a name gives are not always drawn.

System: RIVA
Experiment: growth inhibition by drug plus 177Lu-lilotomab satetraxetan (1 - RLU/untreated control) (fraction); higher = stronger inhibition
Conditions: 177Lu-lilotomab satetraxetan 0.5 ug/ml
Procedure: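 RIVA (RI-1) ABC-DLBCL cells were pretreated or not for 18 h with 0.5 ug/ml 177Lu-lilotomab satetraxetan (600 MBq/mg), washed and seeded (3000 cells/well) on 384-well plates pre-printed with the Selleck Cambridge Cancer Compound library. Viability was read by RealTime-Glo luminescence on days 3-6 after seeding. Effect = 1 - RLU/mean RLU of the 48 untreated no-drug control wells per plate; Bliss score = (M-E)/(1-Fa).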

Structure (SMILES) | growth inhibition by drug plus 177Lu-lilotomab satetraxetan (10 nM, time (day): 3) | growth inhibition by drug plus 177Lu-lilotomab satetraxetan (10 nM, time (day): 4) | growth inhibition by drug plus 177Lu-lilotomab satetraxetan (10 nM, time (day): 5) | growth inhibition by drug plus 177Lu-lilotomab satetraxetan (10 nM, time (day): 6) | growth inhibition by drug plus 177Lu-lilotomab satetraxetan (100 nM, time (day): 3) | growth inhibition by drug plus 177Lu-lilotomab satetraxetan (100 nM, time (day): 4) | growth inhibition by drug plus 177Lu-lilotomab satetraxetan (100 nM, time (day): 5) | growth inhibition by drug plus 177Lu-lilotomab satetraxetan (100 nM, time (day): 6)
CC(C)(C)c1cnc(CSc2cnc(NC(=O)C3CCNCC3)s2)o1 | 0.484 | 0.533 | 0.556 | 0.564 | 0.267 | 0.359 | 0.373 | 0.353
O=C(/C=C/c1cccnc1)NCCCCC1CCN(C(=O)c2ccccc2)CC1 | 0.991 | 0.991 | 0.99 | 0.99 | 0.99 | 0.99 | 0.991 | 0.991
C[C@@H]1C[C@H]2[C@@H]3CCC4=CC(=O)C=C[C@]4(C)[C@@]3(F)[C@@H](O)C[C@]2(C)[C@@]1(O)C(=O)CO [Dexamethasone] | 0.415 | 0.467 | 0.484 | 0.498 | 0.362 | 0.429 | 0.417 | 0.414
Cc1cn(-c2cc(NC(=O)c3ccc(C)c(Nc4nccc(-c5cccnc5)n4)c3)cc(C(F)(F)F)c2)cn1 [Nilotinib (AMN-107)] | 0.372 | 0.516 | 0.522 | 0.537 | 0.362 | 0.471 | 0.491 | 0.466
CO[C@H]1/C=C\C=C(/C)C(=O)NC2=CC(=O)C(NCCN(C)C)=C(C[C@@H](C)C[C@H](OC)[C@H](O)[C@@H](C)/C=C(\C)[C@@H]1OC(N)=O)C2=O [17-DMAG HCl (Alvespimycin)] | 0.602 | 0.624 | 0.637 | 0.653 | 0.96 | 0.98 | 0.982 | 0.987
